High-throughput results (PubChem BioAssay)
L major viab – Leishmania major promastigote growth inhibition. AID 1063. inhibition, % at 10 µM. Leishmania major promastigotes, resazurin fluorescence viability. 9% of 200,000 active; in the data active = inhibition above about 50%;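 also: promastigotes grown with compound for 44 hours at 28 °C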
RAM inhibit – blocks the yeast RAM network | S. cerevisiae dse1pr::URA3 reporter, 5-FOA growth OD615, 2 d; analog-sensitive cbk1-as2 kinase mutant strain | inhibition, % at 50 µM | 1.8% of 190,000 active | AID 868;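 active = inhibition above a set limit, 3 SD over mean compound inhibition, cut at about 8.4% in these data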;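 also: 0% = DMSO-only wells with no growth and 100% = 10 µM 1-NA-PP1 full growth; inhibition rescues growth on 5-FOA so higher OD means more RAM inhibition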
WT yeast gro inh – growth inhibition of WT yeast, mitochondrial fusion screen. AID 1362. mitochondrial fusion phenotypic screen, WT strain. 2.1% of 190,000 active. inhibition, % at 10 µM; in the data active = inhibition above about 58%; tested in S. cerevisiae
CHOP inhibitor – blocks CHOP induction under ER stress. CHO-K1 CHOP-promoter luciferase, tunicamycin-induced, 15-18 h. inhibition, % at 10 µM. 3.8% of 220,000 active;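 active = compounds that reduced the stress-induced luciferase reporter signal by more than about 70% of percent inhibition, limit read from the data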;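 also: 0% = tunicamycin plus vehicle and 100% = wells without tunicamycin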
* = called active by the depositor; nt = no result shown. Compounds with a hit are over-represented: about 13% of the library has one in this group of screens.

SMILES | L major viab | RAM inhibit | WT yeast gro inh | CHOP inhibitor
CC(=O)[C@@]1(O)CC[C@H]2[C@@H]3CC=C4C[C@@H](O)CC[C@]4(C)[C@H]3CC[C@@]21C | -4 | 1 | 6 | 10
OC(Cc1ccccc1)(c1ccccc1)C1CN2CCC1CC2 (stereo not drawn) | 92* | 1 | -4 | 42
CCCN(CCC)CCc1c[nH]c2ccc(C(N)=O)cc12 | nt | nt | nt | -8
CC(NCc1ccc(Cl)c(Cl)c1)C(O)c1ccccc1 (stereo not drawn) | 91* | 1 | 25 | 40
CCCCCc1cc(O)c2c3c(c(=O)oc2c1)CN(C)CC3 | 99* | -1 | 49 | 36
O=c1c2ccccc2nc(-c2ccoc2)n1-c1ccccc1 | -3 | 0 | 7 | 33
Cc1ccc(-n2c(O)c(/C=N/c3ncc(Br)cc3Br)c(=O)[nH]c2=O)cc1 | 4 | 4 | -4 | 74*
COCCNCCOc1ccc(C(C)(C)c2ccccc2)cc1 | 98* | 1 | 7 | -22
Brc1ccc2c(c1)C(OC1CN3CCC1CC3)c1ccccc1CS2 (stereo not drawn) | 100* | 0 | 82* | 63
Oc1c(Br)cc(Br)cc1CN1CCN(Cc2ccccc2)CC1 | 73* | -1 | 13 | 9
O=c1[nH]c(=O)n(-c2ccccc2)c(O)c1/C=C/C=Nc1ccccc1 | -6 | 2 | -6 | -1
CCN(CC)c1ccc(/C=C/[N+](=O)[O-])cc1 | 69* | 1 | 38 | -78
CN(C)c1ccc(NC(=O)CN2C(=O)CN=C(c3ccccc3)c3cc(Cl)ccc32)cc1 | 34 | 1 | 17 | 53
CCOC(=O)C1=C(N)Oc2cc(C)oc(=O)c2C12C(=O)N1c3c(cccc32)C(C)=CC1(C)C (stereo not drawn) | 4 | 3 | 4 | 14
CCCCn1c(O)c(C(CC)=NCc2cc(OC)cc(OC)c2)c(=O)[nH]c1=O | 100* | 2 | 15 | 55
NCCCP(=O)(O)O | nt | nt | nt | -35
COc1ccc2c3c1O[C@H]1C(=O)CC[C@@]4(O)C(C2)N(CC2CC2)CCC314 (stereo partly drawn) | nt | nt | nt | 2
CCN1CCN(Cc2cc(Br)cc(OC)c2O)CC1 | 8 | -1 | 6 | -11
CCOc1c(Cl)cc(CNCCc2c[nH]c3ccccc23)cc1OC | 42 | 2 | 34 | 11
CC1=CC(=O)C2=C(C)CC(O)C3C(C)C(=O)OC3C12 (stereo not drawn) | 0 | 2 | -3 | -21
CCc1cccc(CC)c1NC(=S)N1CC2CC(C1)c1cccc(=O)n1C2 (stereo not drawn) | 22 | 1 | 4 | 1
CCCC12CN3CCN(CC(C3)/C1=N\NC(=O)c1ccncc1)C2 | 1 | 3 | -2 | -5
CCCCn1c(O)c(C(C)=NCCc2ccccc2)c(=O)[nH]c1=O | 7 | -1 | -5 | 13
O=C(O)c1nonc1-c1nonc1C(=O)O | -1 | 1 | -6 | 5
CCOC(=O)C1=C(N)Oc2cc(C)oc(=O)c2C12C(=O)N1c3c(cccc32)C(C)CC1(C)C (stereo not drawn) | 2 | 5 | 9 | 83*
SMILES | L major viab | RAM inhibit | WT yeast gro inh | CHOP inhibitor
CCOC(=O)C1=C(N)Oc2cc(C)oc(=O)c2C12C(=O)N1c3c(cc(OC)cc32)C(C)=CC1(C)C (stereo not drawn) | -1 | 3 | 2 | 76*
COc1cc(C(=O)Nc2ccc(Br)cc2C(=O)c2ccccc2Cl)cc(OC)c1OC | 51* | 5 | 1 | 40
CCOC(=O)c1sc(/N=C/c2c(O)n(-c3ccccc3)c(=O)[nH]c2=O)c(C#N)c1C | -2 | 0 | 7 | 27
COc1ccc(C(Nc2ccccc2)P(=O)(Oc2ccccc2)Oc2ccccc2)cc1 (stereo not drawn) | -2 | 7 | 3 | 0
c1ccc2nc(OCCN3CC3)ccc2c1 | nt | nt | nt | 9
O=c1[nH]c(=O)n(-c2ccccc2)c(O)c1/C=C1/C(c2ccccc2)=Nc2ccccc21 | 79* | 2 | 51 | -22
CC(C)COC(=O)c1ccccc1C(=O)OCC(C)C | nt | nt | nt | 30
CCn1c(O)c(N=Nc2ccc(S(=O)(=O)N3CCOCC3)cc2)c(=O)n(CC)c1=S | nt | nt | nt | 73*
Cc1ccc(N/N=C/c2c(O)n(-c3ccccc3)c(=O)[nH]c2=O)cc1 | 92* | 0 | 52 | 0
CCOc1cccc(OCC)c2c(C)[n+](CC3CCCO3)c(C)c1-2 (stereo not drawn) | 93* | 1 | 16 | 21
CN[C@@H]1C[C@@H](c2ccc(Cl)c(Cl)c2)c2ccccc21 | nt | nt | 53 | 4
CCN1CCN(S(=O)(=O)c2cnc(Cl)c(Br)c2)CC1 | -1 | 0 | -45 | -9
COc1cc(/C=C/C(=O)c2c(O)n(CCc3ccccc3)c(=O)[nH]c2=O)ccc1O | 89* | 7 | 6 | -44
CCC(C)C1N=C(c2ccccc2)c2cc(Cl)ccc2N(CC(=O)NCc2ccco2)C1=O (stereo not drawn) | 4 | 3 | 11 | 88*
COc1ccccc1-n1c(O)c(/C=N/NC(=S)Nc2ccccc2)c(=O)[nH]c1=S | nt | nt | nt | 2
Cc1c(C(c2ccc(Br)cc2)c2c(O)c3ccccc3oc2=O)c(=O)n(-c2ccccc2)n1C (stereo not drawn) | 0 | 10* | 18 | 1
O=C(c1cc(F)ccc1F)C1CCCN(CCCc2ccccc2)C1 (stereo not drawn) | 82* | 1 | 13 | 0
Cc1c(C(c2ccc(Cl)cc2Cl)c2c(O)c3ccccc3oc2=O)c(=O)n(-c2ccccc2)n1C (stereo not drawn) | -12 | 6 | 75* | 14
COc1ccc(/C=C2/C(=O)NC(=S)N(C3CC3)C2=O)cc1CN1C(=O)c2ccccc2C1=O | -8 | -1 | -1 | -9
COC(=O)C(O)(c1ccc(NC(=O)NC2CCCCC2)cc1)C(F)(F)F (stereo not drawn) | -8 | 2 | 10 | 2
O=C(c1ccc2c(c1)OCO2)C1CCCN(CC2CCCCC2)C1 (stereo not drawn) | 91* | 1 | 15 | 19
CCCCn1c(O)c(C(CC)=NC(C)c2ccccc2)c(=O)[nH]c1=O (stereo not drawn) | 4 | 1 | 15 | 81*
O=C(/C=C/c1ccccc1)c1c(O)n(CCc2ccccc2)c(=O)[nH]c1=O | 60* | 3 | -6 | 92*
O=C(O)C1CN2CCC1CC2 (stereo not drawn) | -8 | 0 | 7 | 4
O=C(Oc1ccc([N+](=O)[O-])cc1)N1CCC(N2CCCCC2)CC1 | 93* | 1 | 9 | -3
Cc1cc(NC(=O)CCl)on1 | 28 | 0 | -2 | -16
CCCCn1c(O)c(C(CC)=Nc2ccc(OCC)cc2)c(=O)[nH]c1=O | 17 | 1 | 13 | 91*
CNC(C)Cc1ccccc1Sc1ccc(O)cc1 (stereo not drawn) | 100* | 0 | -12 | 5
